# Shown are actives, neighbours in structure and some others; about 28% of the full set was active somewhere.
# CYP2C9 inh: blocks human cytochrome P450 2C9; CYP2C9 Supersomes, luciferin-H conversion, luminescence; inhibition, % at 5 µM; 20% of 96,000 active; AID 777;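 active = blocking of liver enzyme CYP2C9 beyond about 50% at 5 µM, limit read from the data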
# CYP2C9 act: increases human cytochrome P450 2C9 activity | P11712 | recombinant CYP2C9, luciferin-H conversion, luminescence; active compounds read high; factor 1 = untreated enzyme, 0 = blocked | activation factor at 5 µM | 1.4% of 96,000 active | AID 1024;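 active = activation factor of 2 or more for CYP2C9 at a 5 µM dose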
# CD11b adhes inh: blocks human CD11b/CD18 adhesion to fibrinogen. P05107+P11215. K562 CD11b/CD18 adhesion to fibrinogen, ATPlite luminescence; Mn2+ added to activate the integrin. inhibition, % at 10 µM. 0.54% of 93,000 active. AID 1497;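 active = primary inhibition of 50% or more at 10 µM, then 40% or more on retest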
# Target sequence (P05107 whole entry, looked up, other chains not shown): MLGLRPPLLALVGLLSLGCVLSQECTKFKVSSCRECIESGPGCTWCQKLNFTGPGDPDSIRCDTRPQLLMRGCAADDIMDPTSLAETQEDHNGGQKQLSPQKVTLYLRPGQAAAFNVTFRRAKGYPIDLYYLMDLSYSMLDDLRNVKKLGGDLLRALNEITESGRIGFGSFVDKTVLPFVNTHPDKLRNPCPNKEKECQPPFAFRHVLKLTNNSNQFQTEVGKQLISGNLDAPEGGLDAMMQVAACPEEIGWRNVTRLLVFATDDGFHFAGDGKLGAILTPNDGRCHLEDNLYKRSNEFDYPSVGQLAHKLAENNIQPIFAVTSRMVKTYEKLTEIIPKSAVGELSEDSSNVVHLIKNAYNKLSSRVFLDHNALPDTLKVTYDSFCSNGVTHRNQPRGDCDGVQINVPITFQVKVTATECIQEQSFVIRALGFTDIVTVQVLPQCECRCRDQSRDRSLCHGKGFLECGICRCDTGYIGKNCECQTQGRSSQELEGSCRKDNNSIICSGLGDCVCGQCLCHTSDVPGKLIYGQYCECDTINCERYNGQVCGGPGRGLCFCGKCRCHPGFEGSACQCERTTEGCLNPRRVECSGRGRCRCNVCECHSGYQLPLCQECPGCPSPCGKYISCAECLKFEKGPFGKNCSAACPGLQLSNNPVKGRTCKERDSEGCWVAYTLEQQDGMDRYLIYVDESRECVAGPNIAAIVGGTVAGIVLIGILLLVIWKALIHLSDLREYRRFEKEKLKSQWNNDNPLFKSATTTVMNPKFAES
# CYP2C19 inhib: human CYP2C19 inhibition; P33261; CYP2C19 Supersomes, luciferin-H EGE luminescence, 30 min; inhibition, % at 5 µM; 21% of 96,000 active;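 active = CYP2C19 inhibition above a set limit at 5 µM in the primary screen, cut at about 50% in these data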
# CD11b adhes enh: enhancers of human CD11b/CD18 binding to fibrinogen; K562 CD11b/CD18 adhesion to fibrinogen, ATPlite luminescence; activation, % at 10 µM; 0.07% of 93,000 active; AID 1499;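 active = 10 µM primary screen giving 50% or more activity, confirmed by 40% or more on retest at that dose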
# CYP2C19 act: activators of human cytochrome P450 2C19 | P33261 | recombinant CYP2C19, luciferin-H EGE luminescence; active compounds read high; 0 = fully inhibited enzyme, 1 = untreated enzyme | activation factor at 5 µM | 96,000 tested, under 10 active;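 active = activation factor of at least 2 at 5 µM in the primary screen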
# A number is an active result; i = inactive; nt = no result given.
SMILES,CYP2C9 inh,CYP2C9 act,CD11b adhes inh,CYP2C19 inhib,CD11b adhes enh,CYP2C19 act
O=C(NCc1cccs1)c1noc2c1CCCCC2,i,i,i,i,i,i
CCOC(=O)c1cccc(NC(=O)CCc2nc(-c3ccccc3F)no2)c1,i,i,i,i,i,i
O=c1[nH]cnc2scc(C3COc4ccccc4O3)c12 (stereo unspecified),80,i,i,88,i,i
O=C(OCn1nnc2ccccc2c1=O)c1cccnc1Cl,i,i,i,59,i,i
CCCn1c(SCc2ccon2)nc2ccccc2c1=O,83,i,i,85,i,i
CCOc1ccc(S(=O)(=O)n2c(C)nc3ccccc32)cc1,i,i,i,i,i,i
CCCCN(CC)S(=O)(=O)c1ccc(C(=O)Nc2nnc(COC)o2)cc1,64.2,i,i,i,i,i
Cc1ccc2c(CC(=O)NCc3ccco3)coc2c1C,i,i,i,99,i,i
COCCn1c(SCC(=O)c2ccc(CNC(C)=O)o2)nc2ccccc2c1=O,i,i,i,i,i,i
CCCC(C)C(=O)Nc1nc(C)c(-c2csc(Nc3ccccc3OC)n2)s1 (stereo unspecified),74,i,i,i,i,i
FC(F)(F)c1cccc(OCCN2CCN(Cc3ccccc3)CC2)c1,nt,nt,i,nt,i,nt
C=CCSc1nc(O)c(CC)c(=O)n1C(C)CC (stereo unspecified),i,i,i,63,i,i
COc1ccc2oc(-c3ccc(C)c(NC(=O)c4ccc(N5CCOCC5)c([N+](=O)[O-])c4)c3)nc2c1,i,i,i,i,i,i
Cc1ccccc1Nc1nc(N)nc(CSc2nnnn2-c2ccccc2)n1,82,i,i,88,i,i
O=C(CSc1nnc(-c2ccc(OC(F)F)cc2)o1)NC(=O)NCc1ccco1,i,i,i,i,i,i
O=c1c2ccccc2sn1-c1ccc(S(=O)(=O)N2CCCC2)cc1,75,i,nt,i,nt,i
CCOC(=O)Cn1c(S(=O)(=O)Cc2ccc(F)cc2)nc(-c2ccccc2)c1-c1ccccc1,i,i,nt,51.9,nt,i
COc1ccccc1CNC(=O)c1ccc(CS(=O)(=O)c2ccccc2OC)o1,52.2,i,i,i,i,i
COc1ccc(OCC(=O)Nc2nc3ccccc3[nH]2)cc1,i,i,i,i,i,i
CC(C)CCN1CC(O)=C(c2nc3ccccc3[nH]2)C1=N,60,i,i,68,i,i
CCC1SC2=NC(C)=C(C(=O)OCCOC)C(/C=C/c3ccccc3OC)N2C1=O (stereo unspecified),91,i,nt,78,nt,i
COc1ccc(NC(=O)C2CC(=O)OC23CCOC(C)(C)C3)cc1 (stereo unspecified),i,i,i,57,i,i
COc1ccc(NC(=O)C(Sc2ccccc2)c2ccccc2)c(OC)c1 (stereo unspecified),nt,nt,i,nt,i,nt
CCOC(=O)CN(Cc1sccc1C)C(=O)Nc1ccc(OCC)cc1,nt,nt,i,nt,i,nt
C=CCNC(=O)c1cccc(C(F)(F)F)c1,i,i,i,i,i,i
SMILES,CYP2C9 inh,CYP2C9 act,CD11b adhes inh,CYP2C19 inhib,CD11b adhes enh,CYP2C19 act
CC1CC(C)CN(CCCNC(=O)Cc2c(C(=O)O)n(C)c3ccccc23)C1 (stereo unspecified),i,i,i,i,i,i
COC(=O)C1C(=O)c2c([nH]c(C(=O)OC3CCCCC3)c2C)CC1C (stereo unspecified),i,i,i,i,i,i
C=CCn1c(Cc2cccs2)nnc1SCC(=O)NCc1ccco1,65.0,i,i,i,i,i
CC1=C(C(=O)N2CCOCC2)C(c2ccc(Cl)cc2)NC(=S)N1 (stereo unspecified),nt,nt,i,nt,i,nt
COc1ccc(-c2coc3cc4oc(=O)cc(C)c4cc23)cc1F,i,i,i,58,i,i
CC(=O)/C(=N/Nc1ccccc1)Sc1nnc(C(O)c2ccccc2)n1-c1ccccc1 (stereo unspecified),nt,nt,i,nt,i,nt
COc1ccc(Nc2sc(C(=O)Nc3cccc(Cl)c3)c(N)c2C(=O)Nc2ccccc2OC)cc1,nt,nt,i,nt,i,nt
O=C(NCc1ccco1)c1cc2nc(C3CC3)cc(C(F)(F)F)n2n1,i,i,i,i,i,i
CCOC(=O)c1cnc(SC2CC(=O)N(c3ccc(OC)c(OC)c3)C2=O)nc1N (stereo unspecified),92,i,i,i,i,i
Cc1ccc(/C=N\NC(=O)Cn2c(C)nc3ccccc32)o1,i,i,i,i,i,i
CC(C)COC(=S)Nc1ccccc1,i,i,i,78,i,i
CC(C)C(=O)c1cc2c(cc1NC(=O)c1cccs1)OCCO2,i,i,nt,i,nt,i

# From PubChem
